Data: PubChem BioAssay (Tox21)
“And” between values parts separate entries of the source, which are not always exact repeats. Identical values can stand only once. Records with an inconclusive call do not appear. A call without a number means that no potency is given here. A structure can be active in one record and inactive in another. The source made the active and inactive calls. Calls come from the whole dose curve; as a rule, active = well fitted curve in the direction sought with a large enough effect in the repeat runs; inconclusive = weak or mixed curves; inactive = no such curve, though single readings can be large; an effect the other way counts as inactive or inconclusive.

Experiments:
[1] = Human pregnane X receptor (PXR) small molecule agonists, qHTS cell viability counter screen (AID 1346977); note: nearly all actives have a fitted effect of over 50% in size
Summary of the method: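 PXR-Luc HepG2 cells in medium with 5% charcoal-stripped FBS were pre-incubated 5hr, then exposed to compounds for 24hr at 37C. Viability was read in the same wells by CellTiter-Fluor fluorescence, reagent added after 23hr with a 1hr incubation.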

[2] = Caspase-3/7 induction in HepG2 cells by small molecules, qHTS assay (AID 1346978); note: nearly all actives have a fitted effect of over 15% in size
Summary of the method: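 Wild-type HepG2 cells (2,000/well) were settled 5 h at 37 C, 5% CO2, then exposed to compounds in DMSO for 17 h. Caspase-3/7 activity was read by luminescence 30 min after adding Caspase-Glo 3/7 reagent at room temperature.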

[3] = Caspase-3/7 induction in CHO-K1 cells by small molecules, qHTS cell viability counter screen (AID 1346979); note: nearly all actives have a fitted effect of over 35% in size
Summary of the method: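 Wild-type CHO-K1 cells were seeded at 1,500 per well, rested 5hr at 37 C, then exposed to compounds in DMSO. After 16hr, CellTiter-Fluor reagent was added and fluorescence read 1hr later as the viability measure.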

[4] = Caspase-3/7 induction in CHO-K1 cells by small molecules, qHTS assay (AID 1346980); note: nearly all actives have a fitted effect of over 15% in size
Summary of the method: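 Wild-type cells were seeded at 1,500 per well and settled 5 hr at 37 C, 5% CO2, then exposed to DMSO-dissolved compounds for 17 hr. Caspase-Glo 3/7 reagent was added, and luminescence was read after 30min at room temperature.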

[5] = Caspase-3/7 induction in HepG2 cells by small molecules, qHTS cell viability counter screen (AID 1346981); note: series mostly up to about 92 µM; nearly all actives have a fitted effect of over 30% in size
Summary of the method: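 Fluorescence read-out of live-cell protease activity (CellTiter-Fluor) after 1 hr with reagent. This was measured in the same wells as the caspase-3/7 luminescence, on HepG2 cells exposed to DMSO-dissolved compounds for 16 hr at 37 C.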

[6] = biological target: Nuclear receptor subfamily 1 group I member 2 (Homo sapiens) (UniProt O75469); experiment: Human pregnane X receptor (PXR) small molecule agonists, qHTS assay (AID 1346982); note: nearly all actives have a fitted effect of over 35% in size; note: potency is the fitted concentration of half-maximal effect
Summary of the method: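 HepG2 PXR-Luc reporter line, 5% charcoal-stripped FBS; 5 hr pre-incubation, compound (DMSO) 24 hr at 37 C/5% CO2; ONE-Glo 30 min RT; luminescence read-out.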

[7] = biological target: Cytochrome P450 2D6 (Homo sapiens) (UniProt P10635); experiment: Cytochrome P450 Family 2 Subfamily D Member 6 (CYP2D6) small molecule antagonists: luciferase reporter qHTS assay (AID 1671196); note: nearly all actives have a fitted effect of over 50% in size; note: potency is the fitted concentration of half-maximal effect
Summary of the method: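 Luminogenic proluciferin substrate, CYP2D6 enzyme; 10 min RT preincubation with compound, NADPH regeneration system added, 1 h RT. Stop/detection reagent, 20 min RT, luminescence read (RLU). Signal proportional to CYP activity.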

[8] = biological target: Cytochrome P450 2C19 (Homo sapiens) (UniProt P33261); experiment: Cytochrome P450 Family 2 Subfamily C Member 19 (CYP2C19) small molecule antagonists: luciferase reporter qHTS assay (AID 1671197); note: nearly all actives have a fitted effect of over 65% in size; note: potency is the fitted concentration of half-maximal effect
Summary of the method: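 CYP2C19 P450-Glo, 1536-well qHTS. Cpd + enzyme/proluciferin substrate 10 min RT; + NADPH regen, 37C 1 h; stop with luciferin detection reagent, 20 min RT, luminescence (RLU). Pos ctrl ketoconazole.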

[9] = biological target: Cytochrome P450 2C9 (Homo sapiens) (UniProt P11712); experiment: Cytochrome P450 Family 2 Subfamily C Member 9 (CYP2C9) small molecule antagonists: luciferase reporter qHTS assay (AID 1671198); note: nearly all actives have a fitted effect of over 50% in size; note: potency is the fitted concentration of half-maximal effect
Summary of the method: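 CYP2C9 activity was measured with a P450-Glo proluciferin substrate. Enzyme–substrate mix was held with compound for 10 min at room temperature, then NADPH regeneration solution was added for 1 h at 37C. Luciferin product was read as luminescence.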

[10] = biological target: Cytochrome P450 1A2 (Homo sapiens) (UniProt P05177); experiment: Cytochrome P450 Family 1 Subfamily A Member 2 (CYP1A2) small molecule antagonists: luciferase reporter qHTS assay (AID 1671199); note: nearly all actives have a fitted effect of over 50% in size; note: potency is the fitted concentration of half-maximal effect
Summary of the method: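 Luminescence readout (relative luminescence units) after luciferin detection reagent, 20 min RT. Preceded by 1 h room-temperature CYP1A2 reaction with NADPH regeneration solution following 10 min compound preincubation with enzyme and proluciferin substrate. Furafylline positive control.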

[11] = biological target: Voltage-gated inwardly rectifying potassium channel KCNH2 (Homo sapiens) (UniProt Q12809); experiment: Human Ether-a-go-go-Related Gene (hERG) channel small molecule antagonists: fluorescence cell-based qHTS assay (AID 1671200)
Summary of the method: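 U2OS cells expressing the channel were plated at 1000 cells/well, incubated overnight at 37 C, then loaded with FluxOR II thallium-sensitive dye for 1 h at room temperature in the dark, with a further 10 min at room temperature before stimulation.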

[12] = biological target: Cytochrome P450 3A4 (Homo sapiens) (UniProt P08684); experiment: Cytochrome P450 Family 3 Subfamily A Member 4 (CYP3A4) small molecule antagonists: luciferase reporter qHTS assay (AID 1671201); note: nearly all actives have a fitted effect of over 50% in size; note: potency is the fitted concentration of half-maximal effect
Summary of the method: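 P450-Glo CYP3A4 system with proluciferin substrate; compounds preincubated 10 min RT with enzyme-substrate mix, then NADPH regeneration added for 1 h RT. Detection reagent 20 min, luminescence read as relative luminescence units.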

Cytochrome P450 1A2 (Homo sapiens), sequence (P05177 whole entry, looked up): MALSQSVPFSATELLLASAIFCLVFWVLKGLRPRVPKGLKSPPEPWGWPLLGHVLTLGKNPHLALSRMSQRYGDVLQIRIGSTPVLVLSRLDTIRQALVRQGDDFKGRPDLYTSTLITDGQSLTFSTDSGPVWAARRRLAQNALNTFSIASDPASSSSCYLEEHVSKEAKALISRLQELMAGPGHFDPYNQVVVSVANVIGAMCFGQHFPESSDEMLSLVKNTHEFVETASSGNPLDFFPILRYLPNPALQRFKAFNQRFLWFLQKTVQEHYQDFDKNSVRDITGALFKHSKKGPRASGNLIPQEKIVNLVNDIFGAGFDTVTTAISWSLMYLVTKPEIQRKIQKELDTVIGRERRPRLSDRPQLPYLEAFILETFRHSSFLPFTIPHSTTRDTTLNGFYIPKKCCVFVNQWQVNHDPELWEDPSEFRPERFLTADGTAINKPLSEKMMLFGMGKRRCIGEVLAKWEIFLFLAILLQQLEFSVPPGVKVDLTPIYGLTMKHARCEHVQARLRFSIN
Cytochrome P450 3A4 (Homo sapiens), sequence (P08684 whole entry, looked up): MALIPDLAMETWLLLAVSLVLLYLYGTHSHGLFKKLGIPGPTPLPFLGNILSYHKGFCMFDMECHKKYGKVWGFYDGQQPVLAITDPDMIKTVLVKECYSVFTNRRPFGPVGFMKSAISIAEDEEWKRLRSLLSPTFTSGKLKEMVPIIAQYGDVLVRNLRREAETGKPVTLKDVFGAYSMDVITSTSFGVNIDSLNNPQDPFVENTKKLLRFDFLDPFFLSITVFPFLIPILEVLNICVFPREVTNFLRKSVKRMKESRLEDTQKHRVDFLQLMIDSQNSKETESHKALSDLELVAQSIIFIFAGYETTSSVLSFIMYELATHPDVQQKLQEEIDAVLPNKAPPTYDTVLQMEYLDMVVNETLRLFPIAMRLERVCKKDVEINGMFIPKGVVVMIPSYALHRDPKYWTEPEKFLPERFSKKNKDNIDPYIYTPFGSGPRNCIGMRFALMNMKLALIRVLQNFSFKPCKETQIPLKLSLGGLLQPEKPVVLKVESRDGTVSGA
Cytochrome P450 2C9 (Homo sapiens), sequence (P11712 whole entry, looked up): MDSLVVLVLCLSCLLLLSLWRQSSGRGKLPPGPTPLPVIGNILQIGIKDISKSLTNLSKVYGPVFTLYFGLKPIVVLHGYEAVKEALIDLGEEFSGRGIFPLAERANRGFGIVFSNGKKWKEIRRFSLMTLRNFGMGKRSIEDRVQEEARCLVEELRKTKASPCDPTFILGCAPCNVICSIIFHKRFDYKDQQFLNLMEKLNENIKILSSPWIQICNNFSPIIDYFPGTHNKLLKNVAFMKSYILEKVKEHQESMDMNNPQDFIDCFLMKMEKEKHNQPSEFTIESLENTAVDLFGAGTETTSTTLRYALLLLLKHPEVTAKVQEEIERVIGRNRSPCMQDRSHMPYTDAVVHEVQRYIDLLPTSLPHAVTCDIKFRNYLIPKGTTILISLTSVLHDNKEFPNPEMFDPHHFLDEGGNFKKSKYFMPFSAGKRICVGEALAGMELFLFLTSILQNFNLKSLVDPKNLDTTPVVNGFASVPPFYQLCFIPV
Voltage-gated inwardly rectifying potassium channel KCNH2 (Homo sapiens), sequence (Q12809 whole entry, looked up): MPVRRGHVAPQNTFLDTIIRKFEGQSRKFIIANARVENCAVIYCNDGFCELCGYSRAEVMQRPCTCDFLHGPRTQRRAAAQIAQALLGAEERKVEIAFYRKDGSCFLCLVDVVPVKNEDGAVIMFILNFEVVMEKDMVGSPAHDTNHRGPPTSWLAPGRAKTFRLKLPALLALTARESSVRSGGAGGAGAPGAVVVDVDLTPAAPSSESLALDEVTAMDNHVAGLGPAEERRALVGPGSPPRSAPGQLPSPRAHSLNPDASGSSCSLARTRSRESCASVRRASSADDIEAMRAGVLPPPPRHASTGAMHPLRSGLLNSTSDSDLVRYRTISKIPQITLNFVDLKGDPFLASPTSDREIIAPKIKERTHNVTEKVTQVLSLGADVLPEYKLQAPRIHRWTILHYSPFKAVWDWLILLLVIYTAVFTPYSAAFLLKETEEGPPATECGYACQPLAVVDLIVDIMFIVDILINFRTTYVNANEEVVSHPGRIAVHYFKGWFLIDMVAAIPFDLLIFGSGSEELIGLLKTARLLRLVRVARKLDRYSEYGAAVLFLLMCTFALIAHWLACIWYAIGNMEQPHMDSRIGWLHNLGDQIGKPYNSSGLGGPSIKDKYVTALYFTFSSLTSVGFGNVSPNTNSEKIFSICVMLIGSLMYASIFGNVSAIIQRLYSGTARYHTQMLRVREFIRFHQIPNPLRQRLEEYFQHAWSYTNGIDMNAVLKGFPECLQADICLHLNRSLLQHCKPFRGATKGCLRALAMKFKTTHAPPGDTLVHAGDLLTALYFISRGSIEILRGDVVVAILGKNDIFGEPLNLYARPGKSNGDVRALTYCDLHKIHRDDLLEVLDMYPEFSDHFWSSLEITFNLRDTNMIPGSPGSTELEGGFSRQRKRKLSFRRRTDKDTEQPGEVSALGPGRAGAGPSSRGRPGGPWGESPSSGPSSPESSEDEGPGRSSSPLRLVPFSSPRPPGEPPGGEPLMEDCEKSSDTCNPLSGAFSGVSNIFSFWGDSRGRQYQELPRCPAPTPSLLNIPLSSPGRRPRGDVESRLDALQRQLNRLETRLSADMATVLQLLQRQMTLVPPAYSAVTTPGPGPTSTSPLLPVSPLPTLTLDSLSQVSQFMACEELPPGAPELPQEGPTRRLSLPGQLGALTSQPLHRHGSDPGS
Nuclear receptor subfamily 1 group I member 2 (Homo sapiens), sequence (O75469 whole entry, looked up): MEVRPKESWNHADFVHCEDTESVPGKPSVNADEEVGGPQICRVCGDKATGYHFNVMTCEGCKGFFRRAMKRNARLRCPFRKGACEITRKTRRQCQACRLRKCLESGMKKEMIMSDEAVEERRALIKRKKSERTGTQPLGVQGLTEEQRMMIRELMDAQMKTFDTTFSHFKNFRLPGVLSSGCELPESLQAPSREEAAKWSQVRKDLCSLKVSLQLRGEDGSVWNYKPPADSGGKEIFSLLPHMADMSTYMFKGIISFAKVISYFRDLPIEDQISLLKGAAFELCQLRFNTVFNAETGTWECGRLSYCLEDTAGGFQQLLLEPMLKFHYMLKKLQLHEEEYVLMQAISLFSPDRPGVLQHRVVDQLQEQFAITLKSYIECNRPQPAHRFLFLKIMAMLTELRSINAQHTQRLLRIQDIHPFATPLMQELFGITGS
Cytochrome P450 2D6 (Homo sapiens), sequence (P10635 whole entry, looked up): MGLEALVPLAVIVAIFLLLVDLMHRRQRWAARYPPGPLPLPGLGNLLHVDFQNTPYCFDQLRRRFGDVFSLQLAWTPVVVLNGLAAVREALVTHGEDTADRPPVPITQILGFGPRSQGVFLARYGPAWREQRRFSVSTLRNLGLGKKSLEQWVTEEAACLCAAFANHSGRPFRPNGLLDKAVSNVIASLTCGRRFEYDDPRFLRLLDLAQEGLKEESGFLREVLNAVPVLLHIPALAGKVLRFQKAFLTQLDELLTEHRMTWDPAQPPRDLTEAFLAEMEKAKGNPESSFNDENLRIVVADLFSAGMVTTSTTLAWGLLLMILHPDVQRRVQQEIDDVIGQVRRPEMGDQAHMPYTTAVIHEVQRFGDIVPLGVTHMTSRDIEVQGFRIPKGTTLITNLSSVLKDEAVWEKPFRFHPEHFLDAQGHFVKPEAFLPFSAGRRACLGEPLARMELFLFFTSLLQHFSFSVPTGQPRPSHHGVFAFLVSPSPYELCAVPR
Cytochrome P450 2C19 (Homo sapiens), sequence (P33261 whole entry, looked up): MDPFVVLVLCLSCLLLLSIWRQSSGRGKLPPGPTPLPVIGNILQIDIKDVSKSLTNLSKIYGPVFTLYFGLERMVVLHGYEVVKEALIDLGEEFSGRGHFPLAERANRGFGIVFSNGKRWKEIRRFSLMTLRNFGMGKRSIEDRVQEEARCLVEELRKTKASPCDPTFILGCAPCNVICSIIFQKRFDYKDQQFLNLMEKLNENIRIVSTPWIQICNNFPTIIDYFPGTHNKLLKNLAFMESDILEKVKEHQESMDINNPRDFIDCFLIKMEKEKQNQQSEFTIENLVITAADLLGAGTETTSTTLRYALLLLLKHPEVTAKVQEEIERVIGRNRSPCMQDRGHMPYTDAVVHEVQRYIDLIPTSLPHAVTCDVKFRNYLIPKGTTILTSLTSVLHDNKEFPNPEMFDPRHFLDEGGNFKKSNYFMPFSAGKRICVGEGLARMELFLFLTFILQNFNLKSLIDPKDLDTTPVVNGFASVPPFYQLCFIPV

For `O=c1[nH]cnc2[nH]ncc12`, the Potency [1] was “inactive”, the Potency [2] was “inactive” and the Potency [3] was “inactive”. The outcome [4] was “inactive”, the Potency [5] was “inactive” and the Potency [6] was “inactive”. For the same compound, the Potency [7] was “inactive”, the Potency [8] was “inactive” and the Potency [9] was “inactive”. For the same compound, the Potency [10] was “inactive”, the Potency [11] was “inactive” and the Potency [12] was “inactive”.

In the case of `CCCCCCO`, the Potency [1] is reported as “inactive”, the Potency [2] is reported as “inactive” and the Potency [3] is reported as “inactive”. The outcome [4] was “inactive”, the Potency [5] was “inactive” and the Potency [6] was “inactive”. For the same compound, the Potency [7] was “inactive”, the Potency [8] was “inactive” and the Potency [9] was “inactive”. The Potency [11] was “inactive” and the Potency [12] was “inactive”.

For `O=C(O)c1ccc(C(=O)O)c(C(=O)O)c1`, the Potency [1] was “inactive”, the Potency [2] was “inactive” and the Potency [3] was “inactive”. For the same compound, the outcome [4] was “inactive”, the Potency [5] was “inactive” and the Potency [6] was “inactive”. The Potency [7] was “inactive”, the Potency [8] was “inactive” and the Potency [9] was “inactive”. The Potency [10] was “inactive”, the Potency [11] was “inactive” and the Potency [12] was “inactive”.

With `CCCCCCCO` the Potency [1] was “inactive”, the Potency [2] was “inactive” and the Potency [3] was “inactive”. The outcome [4] was “inactive”, the Potency [5] was “inactive” and the Potency [6] was “inactive”. The Potency [7] was “inactive”, the Potency [8] was 72 µM (active) and inactive and the Potency [9] was “inactive”. The Potency [11] was “inactive” and the Potency [12] was “inactive”.

In the case of `CC1(C)NC(=O)NC1=O`, the Potency [1] is reported as “inactive”, the Potency [2] is reported as “inactive” and the Potency [3] is reported as “inactive”. For the same compound, the outcome [4] was “inactive”, the Potency [5] was “inactive” and the Potency [6] was “inactive”. For the same compound, the Potency [7] was “inactive”, the Potency [8] was “inactive” and the Potency [9] was “inactive”. For the same compound, the Potency [11] was “inactive” and the Potency [12] was “inactive”.

For `O=C(O)c1ccccc1C(=O)O`, the Potency [1] was “inactive”, the Potency [2] was “inactive” and the Potency [3] was “inactive”. For the same compound, the outcome [4] was “inactive”, the Potency [5] was “inactive” and the Potency [6] was “inactive”. The Potency [7] was “inactive”, the Potency [8] was 41.2 µM (active) and 82.1 µM (active) and the Potency [9] was “inactive”. For the same compound, the Potency [11] was “inactive” and the Potency [12] was “inactive”.

In the case of `O=C(O)c1cc2ccccc2cc1O`, the Potency [1] is reported as “inactive”, the Potency [2] is reported as “inactive” and the Potency [3] is reported as “inactive”. The outcome [4] was “inactive”, the Potency [5] was “inactive” and the Potency [6] was 54.1 µM (active). The Potency [7] was “inactive”, the Potency [8] was 35.3 µM (active) and 79.6 µM (active) and the Potency [9] was 62.8 µM (active) and 56.4 µM (active). For the same compound, the Potency [10] was 39.9 µM (active), the Potency [11] was “inactive” and the Potency [12] was “inactive”.

In the case of `O=C1c2ccccc2CCc2ccccc21`, the Potency [1] is reported as “inactive”, the Potency [2] is reported as “inactive” and the Potency [3] is reported as “inactive”. The outcome [4] was “inactive”, the Potency [5] was “inactive” and the Potency [6] was 55.6 µM (active) and inactive. For the same compound, the Potency [7] was “inactive”, the Potency [8] was 18.2 µM (active) and 7.76 µM (active) and the Potency [9] was 36.3 µM (active). For the same compound, the Potency [11] was “inactive” and the Potency [12] was “inactive”.

In the case of `C[Si]1(C)O[Si](C)(C)O[Si](C)(C)O[Si](C)(C)O1`, the Potency [1] is reported as “inactive”, the Potency [2] is reported as “inactive” and the Potency [3] is reported as “inactive”. The outcome [4] was “inactive”, the Potency [5] was “inactive” and the Potency [6] was “inactive”. For the same compound, the Potency [7] was “inactive”, the Potency [8] was “inactive” and the Potency [9] was “inactive”. The Potency [10] was “inactive”, the Potency [11] was “inactive” and the Potency [12] was “inactive”.

In the case of `Cc1ccc([N+](=O)[O-])cc1S(=O)(=O)O`, the Potency [1] is reported as “inactive”, the Potency [2] is reported as “inactive” and the Potency [3] is reported as “inactive”. The outcome [4] was “inactive”, the Potency [5] was “inactive” and the Potency [6] was “inactive”. The Potency [7] was 39.2 µM (active), the Potency [8] was 35.6 µM (active) and the Potency [9] was 56.4 µM (active). For the same compound, the Potency [10] was “inactive and 63.3 µM (active)”, the Potency [11] was “inactive” and the Potency [12] was “inactive”.

With `O=C(OCC1CCC2OC2C1)C1CCC2OC2C1` (stereo not given) the Potency [1] was “inactive”, the Potency [2] was “inactive” and the Potency [3] was “inactive”. For the same compound, the outcome [4] was “inactive”, the Potency [5] was “inactive” and the Potency [6] was “inactive”. The Potency [7] was 16.6 µM (active) and inactive, the Potency [8] was “inactive” and the Potency [9] was 71 µM (active). For the same compound, the Potency [11] was “inactive”.

For `Brc1ccc(Br)c(Br)c1`, the Potency [1] was “inactive”, the Potency [2] was “inactive” and the Potency [3] was “inactive”. For the same compound, the outcome [4] was “inactive”, the Potency [5] was “inactive” and the Potency [6] was “inactive”. The Potency [7] was “inactive”, the Potency [8] was “inactive” and the Potency [9] was “inactive”. For the same compound, the Potency [10] was “inactive”, the Potency [11] was “inactive” and the Potency [12] was “inactive”.

For `c1ccc2c(c1)Cc1ccccc1-2`, the Potency [1] was “inactive”, the Potency [2] was “inactive” and the Potency [3] was “inactive”. The outcome [4] was “inactive”, the Potency [5] was “inactive” and the Potency [6] was “inactive”. For the same compound, the Potency [7] was “inactive”, the Potency [8] was “inactive and 35.6 µM (active)” and the Potency [9] was “inactive and 39.9 µM (active)”. The Potency [11] was “inactive” and the Potency [12] was “inactive”.

For `CC1(C)CC(N)CC(C)(CN)C1` (stereo not given), the Potency [1] was “inactive”, the Potency [2] was “inactive” and the Potency [3] was “inactive”. The outcome [4] was “inactive”, the Potency [5] was “inactive” and the Potency [6] was 49.3 µM (active) and 24.3 µM (active). For the same compound, the Potency [7] was 36.1 µM (active) and inactive, the Potency [8] was “inactive” and the Potency [9] was “inactive”. The Potency [11] was “inactive” and the Potency [12] was 5.73 µM (active) and 4.48 µM (active).

For `C=CC[N+](C)(C)CC=C`, the Potency [1] was “inactive”, the Potency [2] was “inactive” and the Potency [3] was “inactive”. The outcome [4] was “inactive”, the Potency [5] was “inactive” and the Potency [6] was 54.9 µM (active) and inactive. For the same compound, the Potency [7] was “inactive”, the Potency [8] was 56.8 µM (active) and inactive and the Potency [9] was “inactive”. The Potency [10] was “inactive”, the Potency [11] was “inactive” and the Potency [12] was “inactive”.

With `CC(=O)OC1CC(C)OC(C)O1` (stereo not given) the Potency [1] was “inactive”, the Potency [2] was “inactive” and the Potency [3] was “inactive”. The outcome [4] was “inactive”, the Potency [5] was “inactive” and the Potency [6] was “inactive”. The Potency [7] was “inactive”, the Potency [8] was 70.1 µM (active) and inactive and the Potency [9] was “inactive”. The Potency [11] was “inactive” and the Potency [12] was “inactive”.

For `O=C(O)CCCCCCCCC(=O)O`, the Potency [1] was “inactive”, the Potency [2] was “inactive” and the Potency [3] was “inactive”. The outcome [4] was “inactive”, the Potency [5] was “inactive” and the Potency [6] was “inactive”. For the same compound, the Potency [7] was “inactive”, the Potency [8] was 50.5 µM (active) and inactive and the Potency [9] was “inactive”. The Potency [11] was “inactive” and the Potency [12] was “inactive”.

With `CC(C)CC(=O)CC(C)CC(C)C` (stereo not given) the Potency [1] was “inactive”, the Potency [2] was “inactive” and the Potency [3] was “inactive”. The outcome [4] was “inactive”, the Potency [5] was “inactive” and the Potency [6] was “inactive”. For the same compound, the Potency [7] was “inactive”, the Potency [8] was 79.2 µM (active) and inactive and the Potency [9] was “inactive”. The Potency [11] was “inactive” and the Potency [12] was “inactive”.

For `CNC(=S)N(C)C`, the Potency [1] was “inactive”, the Potency [2] was “inactive” and the Potency [3] was “inactive”. For the same compound, the outcome [4] was “inactive”, the Potency [5] was “inactive” and the Potency [6] was 61.7 µM (active) and inactive. The Potency [7] was “inactive”, the Potency [8] was “inactive” and the Potency [9] was “inactive”. For the same compound, the Potency [11] was “inactive” and the Potency [12] was “inactive”.
